Laboratory results from PubChem BioAssay (Tox21).
Records with an inconclusive call do not appear. The source made the active and inactive calls. Calls come from the whole dose curve; as a rule, active = well fitted curve in the direction sought with a large enough effect in the repeat runs; inconclusive = weak or mixed curves; inactive = no such curve, though single readings can be large; an effect the other way counts as inactive or inconclusive.

Tests used:
[1] = Caspase-3/7 induction in HepG2 cells by small molecules, qHTS assay (AID 1346978); note: nearly all actives have a fitted effect of over 15% in size
In short: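 Wild-type HepG2 cells, 2,000/well, settled 5 hr at 37 C and 5% CO2, then compound-treated for 17 hr; caspase-3/7 activity read by luminescent Caspase-Glo 3/7 after 30 min at room temperature.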

[2] = Caspase-3/7 induction in CHO-K1 cells by small molecules, qHTS cell viability counter screen (AID 1346979); note: nearly all actives have a fitted effect of over 35% in size; note: potency is the fitted concentration of half-maximal effect
In short: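 To flag cytotoxic compounds, treated CHO-K1 wild-type cells were given CellTiter-Fluor at 16hr and read fluorescently after 1hr at 37C; the caspase-3/7 luminescence was measured in these same wells.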

[3] = Caspase-3/7 induction in CHO-K1 cells by small molecules, qHTS assay (AID 1346980); note: nearly all actives have a fitted effect of over 15% in size
In short: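 Wild-type CHO-K1 cells exposed to compounds for 17hr at 37 C, 5% CO2. Caspase-3/7 activity then measured by Caspase-Glo 3/7 luminescence after 30min at room temperature.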

[4] = target: Nuclear receptor subfamily 1 group I member 2 (Homo sapiens) (UniProt O75469); experiment: Human pregnane X receptor (PXR) small molecule agonists, qHTS assay (AID 1346982); note: nearly all actives have a fitted effect of over 35% in size; note: potency is the fitted concentration of half-maximal effect
Chain of Nuclear receptor subfamily 1 group I member 2 (Homo sapiens) (O75469 whole entry, looked up): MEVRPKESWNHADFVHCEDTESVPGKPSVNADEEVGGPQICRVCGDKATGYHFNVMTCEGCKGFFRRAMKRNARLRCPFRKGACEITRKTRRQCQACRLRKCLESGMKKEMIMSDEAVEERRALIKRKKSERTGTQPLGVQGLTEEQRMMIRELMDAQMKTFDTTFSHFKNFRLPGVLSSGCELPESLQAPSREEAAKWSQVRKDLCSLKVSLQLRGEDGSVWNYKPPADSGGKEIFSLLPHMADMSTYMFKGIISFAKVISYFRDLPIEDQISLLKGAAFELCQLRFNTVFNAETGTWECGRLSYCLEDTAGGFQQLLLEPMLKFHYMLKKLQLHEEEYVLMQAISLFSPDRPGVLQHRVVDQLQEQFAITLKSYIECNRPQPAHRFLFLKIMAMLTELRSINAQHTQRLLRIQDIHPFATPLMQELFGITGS
In short: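 Agonist mode qHTS: PXR-Luc HepG2 cells plated 5 hr before DMSO-dissolved compounds were pinned in, cultured 24 hr at 37 C, 5% CO2; ONE-Glo luminescence readout.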

[5] = target: Nuclear receptor subfamily 1 group I member 2 (Rattus norvegicus) (UniProt Q9R1A7); experiment: Rat pregnane X receptor (rPXR) activation by small molecules, qHTS assay (AID 1346983); settings: rPXR luciferase reporter cells, One-Glo luminescence, 24 h; max activation: hits give high values; note: nearly all actives have a fitted effect of over 20% in size; note: potency is the fitted concentration of half-maximal effect
Chain of Nuclear receptor subfamily 1 group I member 2 (Rattus norvegicus) (Q9R1A7 whole entry, looked up): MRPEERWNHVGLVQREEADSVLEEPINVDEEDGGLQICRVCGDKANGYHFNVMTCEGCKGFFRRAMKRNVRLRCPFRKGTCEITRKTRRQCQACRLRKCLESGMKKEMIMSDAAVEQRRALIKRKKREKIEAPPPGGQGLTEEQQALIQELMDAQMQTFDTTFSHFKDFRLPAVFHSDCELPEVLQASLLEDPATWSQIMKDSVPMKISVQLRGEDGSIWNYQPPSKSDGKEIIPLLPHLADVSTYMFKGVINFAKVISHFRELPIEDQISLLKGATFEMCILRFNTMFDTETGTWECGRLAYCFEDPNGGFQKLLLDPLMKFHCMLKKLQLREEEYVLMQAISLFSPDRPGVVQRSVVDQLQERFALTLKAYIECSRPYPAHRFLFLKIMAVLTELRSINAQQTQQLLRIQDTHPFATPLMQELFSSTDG
In short: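 Cell-based rPXR activation assay: rPXR cells, 2,000 per well, rested 5hr at 37 C, then exposed to compounds in DMSO for 24 hr at 37 C. Luciferase activity read by One-Glo luminescence after 30 min at room temperature.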

[6] = target: Nuclear receptor subfamily 1 group I member 2 (Homo sapiens) (UniProt O75469); experiment: CYP3A4 induction through human pregnane X receptor (PXR) by small molecules, qHTS assay (AID 1346984); note: nearly all actives have a fitted effect of over 40% in size; note: potency is the fitted concentration of half-maximal effect
In short: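 Steps: seed DPX-2 cells, 5 hr at 37C; pin-transfer compounds; 24 hr at 37C; add Luciferin-IPA (3uM final), 3 hr at 37C; add One-Glo, 30 min RT; read luminescence.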

[7] = target: Cytochrome P450 2D6 (Homo sapiens) (UniProt P10635); experiment: Cytochrome P450 Family 2 Subfamily D Member 6 (CYP2D6) small molecule antagonists: luciferase reporter qHTS assay (AID 1671196); note: nearly all actives have a fitted effect of over 50% in size; note: potency is the fitted concentration of half-maximal effect
Chain of Cytochrome P450 2D6 (Homo sapiens) (P10635 whole entry, looked up): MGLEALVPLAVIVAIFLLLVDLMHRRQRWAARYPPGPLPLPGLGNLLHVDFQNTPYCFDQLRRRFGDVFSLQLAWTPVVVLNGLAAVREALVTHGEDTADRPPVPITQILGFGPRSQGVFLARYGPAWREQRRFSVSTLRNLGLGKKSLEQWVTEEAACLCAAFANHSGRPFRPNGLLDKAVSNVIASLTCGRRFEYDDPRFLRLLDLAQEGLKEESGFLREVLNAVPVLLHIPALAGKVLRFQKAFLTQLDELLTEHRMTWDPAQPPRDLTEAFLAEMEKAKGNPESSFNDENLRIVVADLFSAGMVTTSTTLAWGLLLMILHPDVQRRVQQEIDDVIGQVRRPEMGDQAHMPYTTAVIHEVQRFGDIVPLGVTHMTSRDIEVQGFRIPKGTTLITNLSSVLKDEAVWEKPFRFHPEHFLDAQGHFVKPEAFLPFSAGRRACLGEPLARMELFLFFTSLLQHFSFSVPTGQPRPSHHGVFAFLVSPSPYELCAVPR
In short: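 P450-Glo format: CYP2D6 converts a proluciferin substrate to luciferin in an NADPH-driven reaction lasting 1 h at room temperature. Light output, proportional to CYP2D6 activity, reflects interference by test chemicals.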

[8] = Human pregnane X receptor (PXR) small molecule agonists, qHTS cell viability counter screen (AID 1346977); note: nearly all actives have a fitted effect of over 50% in size
In short: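 Readout is CellTiter-Fluor fluorescence from PXR-Luc HepG2 cells. Plated cells rested 5hr, then were treated with compounds for 24hr at 37C and 5% CO2, with reagent present during the last hour.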

[9] = Caspase-3/7 induction in HepG2 cells by small molecules, qHTS cell viability counter screen (AID 1346981); note: series mostly up to about 92 µM; nearly all actives have a fitted effect of over 30% in size
In short: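 Steps: seed 2,000 HepG2 cells per well; incubate 5 hr at 37 C; pin-add compounds in DMSO; incubate 16 hr; add CellTiter-Fluor; after 1 hr at 37 C and 5% CO2, read fluorescence.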

[10] = target: Nuclear receptor subfamily 1 group I member 2 (Homo sapiens) (UniProt O75469); experiment: Human pregnane X receptor (PXR) activation by small molecules, qHTS assay (AID 1346985); note: nearly all actives have a fitted effect of over 40% in size; note: potency is the fitted concentration of half-maximal effect
In short: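 DPX-2 cells (HepG2 co-transfected with a PXR response element and a CYP3A4-promoter luciferase construct) were seeded at 2,000 per well, rested 5 hr at 37C, then exposed to DMSO-dissolved compounds for 24 hr. Activation was read as luciferase luminescence.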
% is set by controls: 0 for no effect and ±100 for the full control effect.

CCCCc1cc2ccccc2c(OCCN(C)C)n1
active: Potency [7] 4.36 µM
inactive: outcome [1] | Potency [2] | Potency [3] | Potency [4] | max activation [5] 6.03% | Potency [6]

Nc1cnn([C@@H]2O[C@H](CO)[C@@H](O)[C@H]2O)c(=O)n1
inactive: Potency [8] | Potency [3] | Potency [9] | Potency [4] | Potency [7]

O=CNc1ccccc1
inactive: outcome [1] | Potency [2] | Potency [9] | Potency [4] | Potency [7]

Cc1ccc(C(C)c2ccc(C)c(C)c2)cc1C
inactive: Potency [8] | Potency [9] | Potency [7]

CC(C)(C)c1ccc(OCC2CO2)cc1 (stereo not drawn)
active: Potency [2] 55.6 µM | Potency [4] 35.1 µM
inactive: outcome [1] | Potency [3]

Nc1ccc(C(=O)Nc2ccccc2N)cc1
inactive: Potency [3] | Potency [9] | Potency [6] | Potency [7]
active: Potency [4] 8.41 µM | Potency [5] 3.55 µM | Potency [10] 11.2 µM

CN1CCC(=C2c3ccccc3CCc3sccc32)CC1
active: Potency [6] 28.2 µM | Potency [7] 1.23 µM
inactive: outcome [1] | Potency [2] | Potency [3] | Potency [9] | max activation [5] 0.0937%

CCCCCOC(=O)COc1cc(N2C(=O)C3=C(CCCC3)C2=O)c(F)cc1Cl
inactive: outcome [1] | Potency [2] | Potency [3] | Potency [9]

C[C@@H](C1=C(CCN(C)C)Cc2ccccc21)c1ccccn1
active: Potency [7] 11 µM
inactive: outcome [1] | Potency [2] | Potency [3] | Potency [9] | Potency [4]

CCC(C)N(C)C(=O)c1cc2ccccc2c(-c2ccccc2Cl)n1 (stereo not drawn)
active: Potency [4] 0.498 µM
inactive: outcome [1]

N#Cc1c(F)cccc1F
inactive: outcome [1] | Potency [2] | Potency [3] | Potency [9]

CN1CCC(=C2c3ccccc3C=Cc3ccccc32)CC1
active: Potency [7] 2.45 µM
inactive: outcome [1] | Potency [3] | Potency [9] | Potency [4]

OC(CCN1CCCCC1)(c1ccccc1)C1CCCCC1 (stereo not drawn)
active: Potency [7] 0.977 µM
inactive: outcome [1] | Potency [2] | Potency [3] | max activation [5] -2.68% | Potency [6] | Potency [10]

O=C(CC(=O)c1ccccc1)c1ccccc1
active: Potency [4] 65.7 µM
inactive: outcome [1] | Potency [3]

CCOc1cc(OCC)c(C(=O)CCC(=O)O)cc1OCC
inactive: outcome [1] | Potency [2] | Potency [3] | Potency [9] | Potency [4] | max activation [5] -2.62% | Potency [6]

Cc1ccccc1N=Nc1ccc(N=Nc2c(O)ccc3ccccc23)c(C)c1
active: Potency [2] 13.3 µM | Potency [6] 7.94 µM
inactive: Potency [3] | Potency [4] | max activation [5] 6.7% | Potency [10] | Potency [7]
